S1P2 agonist: S1P2 (human) receptor agonism; O95136; S1P2-expressing cell line, agonist reporter read-out; activation, % at 4.5 µM; 0.46% of 97,000 active; AID 729; in the data active = activation above about 16%;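 note: 0% = vehicle low control and 100% = maximal reference agonist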
Target sequence (O95136 whole entry, looked up): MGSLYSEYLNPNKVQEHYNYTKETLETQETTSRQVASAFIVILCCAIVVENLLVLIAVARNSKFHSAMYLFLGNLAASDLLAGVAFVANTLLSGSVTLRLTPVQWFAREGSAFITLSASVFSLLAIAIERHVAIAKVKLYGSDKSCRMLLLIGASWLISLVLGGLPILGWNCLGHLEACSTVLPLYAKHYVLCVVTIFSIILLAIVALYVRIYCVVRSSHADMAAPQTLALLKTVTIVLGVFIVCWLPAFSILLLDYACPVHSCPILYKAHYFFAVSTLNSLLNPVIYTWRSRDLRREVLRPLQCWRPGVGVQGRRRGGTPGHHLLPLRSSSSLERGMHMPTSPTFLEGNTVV
GALR2 blocker: GALR2 (human) receptor antagonism; AID 828; GALR2-expressing cells, antagonist mode; inhibition, % at 4 µM; 0.39% of 140,000 active;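 note: cells stimulated with galanin 1-16 at roughly its EC80; 0% = agonist challenge control and 100% = basal control without agonist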
S1P2 antag: S1P2 (human) receptor antagonism | O95136 | cell-based S1P2 antagonist assay, inhibition at 5 uM | inhibition, % at 5 µM | 0.21% of 97,000 active; in the data active = inhibition above about 45%;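 note: CRE beta-lactamase reporter cells expressing human S1P2 stimulated with S1P; 0% = agonist at EC80 alone and 100% = agonist plus reference antagonist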
GALR2 ag: activates the human galanin receptor 2; O43603; GALR2-expressing cells, agonist activation read-out; activation, % (concentration not given with the values); 0.48% of 140,000 active; AID 803; in the data active = activation above about 5%, passing the limit was not always enough;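 note: 0% = vehicle buffer wells and 100% = reference agonist at full effect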
DAT uptake mod: changed human dopamine transporter uptake under cocaine IC80; LLC-PK1 hDAT cells, [14C]-dopamine uptake with cocaine IC80; actives deviate in either direction; 1.3% of 110,000 active; AID 449768; B-score at 10 µM; Q01959;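 active = Z score or B-score, a plate-position-corrected score, falls beyond the plate's 99.7% confidence bounds, in either direction; inactive = both scores lie inside the 99.7% bounds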;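 note: scored against the spread of the other compound wells on the same plate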
GALR2 ant conf: confirmation of human galanin receptor 2 (GALR2) antagonists; inhibition, % at 4 µM; shares compounds with GALR2 blocker; GALR2-expressing cells, antagonist mode, inhibition; 60% of 480 active; AID 866;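 note: cells stimulated with galanin at about its EC80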
BLA inhib ctr: beta-lactamase inhibition, GALR2 counterscreen; inhibition, % at 4.2 µM; 36% of 480 active; AID 867; CHO NFAT-BLA reporter, beta-lactamase FRET, thapsigargin-stimulated; shares compounds with GALR2 blocker;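 active = inhibition above the mean inhibition across tested compounds plus 3 SD, cut at about 27% in these data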;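 note: 0% = 500 nM thapsigargin stimulated wells and 100% = unstimulated BSA only wells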
The depositor's hits bear a star; nt = no result shown. A selection: hits, their analogues and other compounds. The true share with any hit is near 2.1%. Cut-off read from the data, not from the text of the source, unless noted: active = inhibition above about 27%; inactive = the rest.

SMILES | S1P2 agonist | GALR2 blocker | S1P2 antag | GALR2 ag | DAT uptake mod | GALR2 ant conf | BLA inhib ctr
COc1ccc(OCC(=O)N2CCN(S(=O)(=O)c3ccc(Cl)cc3)CC2)cc1 | -2 | -9 | -19 | -2 | -0.25 | nt | nt
COc1ccc(C2N=C(c3ccccc3)C(C)(C)N2O)cc1OC (configuration not stated) | nt | 19 | nt | -2 | 1.4 | nt | nt
CCn1nc(C)c(/C=C/C(=O)Nc2ccc(C)cc2C)c1C | nt | 10 | nt | 1 | nt | nt | nt
Nc1c(C(=O)Nc2ccccc2F)sc2nc(-c3ccco3)ccc12 | -8 | 31* | 34 | -1 | 0.64 | 27 | 22
CCN(CC)c1ccc(/C=N/NC(=O)Nc2nonc2N)cc1 | nt | -26 | nt | -1 | nt | nt | nt
c1ccc2c(c1)OCC(CNc1ncnc3sccc13)O2 (configuration not stated) | nt | 42* | nt | 0 | nt | 54* | 11
Cc1ccc(-n2c(-c3ccc(Br)cc3)c[n+]3c2CCc2ccc4cccnc4c2-3)cc1 | -6 | 59* | 88* | 1 | -0.57 | 31* | 61*
CNC(=O)NC(=O)C(C)OC(=O)c1c2c(nc3ccccc13)/C(=C/c1cccs1)CC2 (configuration not stated) | nt | 49* | nt | 6.6* | nt | 41* | 48*
O=C(OCn1ncc(Br)c(Br)c1=O)c1ccccc1Cl | -5 | 79* | 51* | -3 | 0.55 | 95* | 97*
CCCSc1nc(N)nc(-c2cccs2)c1C#N | -5 | 1 | -10 | -1 | 0.45 | nt | nt
Cc1ccc(/C(N)=N/OC(=O)c2ccco2)cc1 | -6 | 11 | -12 | -3 | -0.54 | nt | nt
COc1cc(OC)c2c(C)cc(=O)oc2c1C(CCN1CCOCC1)c1ccc(N(C)C)cc1 (configuration not stated) | nt | nt | nt | nt | 0.19 | nt | nt
COc1ccc(NC(=O)c2cccc(F)c2)cc1Cl | -3 | 7 | 5 | -1 | nt | nt | nt
Nc1n[nH]c(S(=O)(=O)CCCc2ccccc2)n1 | -9 | 18 | 4 | 0 | -0.67 | nt | nt
COc1ccccc1NC(=O)Cc1nn(C)c(=O)c2ccccc12 | -4 | 35* | 29 | -2 | -0.38 | 40* | 14
O=C(Oc1ccccc1/C=C\C(=O)c1cc2ccccc2o1)c1ccccc1 | nt | 27* | nt | -1 | nt | 26 | 14
C#CC(=O)N(c1ccc(OC)c(OC)c1)C(C(=O)NC1CCCC1)c1cccs1 (configuration not stated) | -12 | 41* | 35 | -2 | 0.72 | 54* | 51*
O=C(O)c1cccc2cccnc12 | -4 | 7 | 17 | -3 | -0.023 | nt | nt
Cc1ccc2[nH]c3c(N4CCc5ccccc5C4)ncnc3c2c1 | -9 | 54* | 83* | -1 | 1.4 | 52* | 16
CC1CC(C)CN(S(=O)(=O)c2cc(C(=O)O)c(Cl)s2)C1 (configuration not stated) | nt | 1 | nt | -1 | nt | nt | nt
O=C(Cc1cccs1)Nc1cccc(-c2nc3cc4ccccc4cc3[nH]2)c1 | nt | 28* | nt | 0 | nt | 30* | 10
CCc1c(C)c2ccc(OCC(=O)N(C)C)c(C)c2oc1=O | -5 | -14 | -31 | 0 | 1.6 | nt | nt
O=c1c(Cl)c(Cl)cnn1Cc1ccccc1Cl | nt | 63* | nt | 2 | nt | 64* | 61*
CN(C(=O)CSc1nc(-c2ccccc2)cn1N)C(c1ccccc1)c1ccccc1 | 1 | -17 | 8 | -1 | 0.61 | nt | nt
CCc1nnc(NC(=O)CSc2nnc(-c3ccc(NS(=O)(=O)c4ccccc4)cc3)o2)s1 | nt | 2 | nt | 0 | nt | nt | nt
SMILES | S1P2 agonist | GALR2 blocker | S1P2 antag | GALR2 ag | DAT uptake mod | GALR2 ant conf | BLA inhib ctr
N/C(=N\OC(=O)CCCCCN1C(=O)c2ccccc2C1=O)c1ccccc1 | -10 | 1 | -4 | -2 | -0.54 | nt | nt
COc1ccc(NC(=O)/C(=C\c2ccc3c(c2)OCO3)NC(C)=O)cc1 | nt | -1 | nt | -3 | nt | nt | nt
O=C(CCCn1c(=S)[nH]c2cc3c(cc2c1=O)OCO3)N1CCc2ccccc2C1 | -2 | 28* | 2 | -4 | -0.32 | 7 | 5
Cc1c(C(=O)Nc2cccc(Cl)c2)c2ccccn2c1CCc1ccncc1 | nt | 33* | nt | -2 | nt | 15 | 15
O=S(=O)(NCc1ccncc1)c1ccc(Br)s1 | nt | 37* | nt | -2 | -0.64 | 44* | 8
CC(NC(=O)CN(C)Cc1nc2ccccc2c(=O)[nH]1)c1ccccc1 (configuration not stated) | -4 | 36* | -9 | -3 | 0.33 | 3 | 4
COc1ccc(C2C(C(=O)c3ccc(C)o3)=C(O)C(=O)N2c2cc(C)on2)cc1OC (configuration not stated) | -2 | 0 | 14 | -1 | 0.39 | nt | nt

Assay outcomes (PubChem BioAssay)
